“And” between values parts separate entries of the source, which are not always exact repeats. Equal entries are not always repeated. About 2,000 (36%) of roughly 5,500 compounds were called active. Roughly 18% stayed inconclusive and do not appear here. Cut-off read from the data, not from the text of the source: active = normalized growth mostly below about 0.91 (no sharp cut-off); inconclusive = no clear call, values can overlap the other calls; inactive = mostly above about 0.92. Some of the results follow.
Assay: chemical genetic growth profiling, strain panel (AID 1159580);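 note: tested at 20 µM; growth read once vehicle control cultures reached saturation at 30 °C; 1 = growth at the plate median or of vehicle wells; lower values mean less growth of the strain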
Conditions: S. cerevisiae deletion strains, growth OD

Measured: normalized growth

CC(C)NCC(O)c1ccc(O)c(O)c1 (stereo not given)
inactive: locus YAL013W, strain DEP1, hits give low values 1.01 | locus YAL021C, strain ccr4, hits give low values 0.994 | locus YAL026C, strain drs2, hits give low values 0.994 | locus YAL030W, strain snc1, hits give low values 0.996 | locus YAL040C, strain CLN3, hits give low values 1 and 1.06 | locus YBL061C, strain skt5, hits give low values 0.99 | locus YBR009C, strain hhf1, hits give low values 0.995 | locus YBR021W, strain FUR4, hits give low values 1.01 | locus YBR023C, strain chs3, hits give low values 0.982 | locus YBR171W, strain sec66, hits give low values 0.979 | locus YBR229C, strain ROT2, hits give low values 1.02 | locus YBR231C, strain swc5, hits give low values 0.997 | locus YBR279W, strain paf1, hits give low values 0.973 | locus YCL011C, strain gbp2, hits give low values 0.978 | locus YCL016C, strain dcc1, hits give low values 0.951 | locus YCL029C, strain bik1, hits give low values 1 | locus YCL061C, strain MRC1 (second series), hits give low values 0.995 and 0.99 | locus YCL061C, strain MRC1, hits give low values 0.985 | locus YCL069W, strain vba3, hits give low values 1 | locus YCR088W, strain abp1, hits give low values 0.99 | locus YDL005C, strain med2, hits give low values 0.997 | locus YDL035C, strain GPR1, hits give low values 1.02 | locus YDL040C, strain nat1, hits give low values 1.01 | locus YDL074C, strain BRE1, hits give low values 1.03 | locus YDL101C, strain DUN1, hits give low values 1.01 | locus YDL185W, strain tfp1, hits give low values 0.984 | locus YDL192W, strain arf1, hits give low values 1 | locus YDR001C, strain nth1, hits give low values 0.992 | locus YDR069C, strain doa4, hits give low values 1.02 | locus YDR101C, strain arx1, hits give low values 1.02 | locus YDR137W, strain rgp1, hits give low values 1 | locus YDR150W, strain NUM1, hits give low values 1.02 and 0.999 | locus YDR159W, strain sac3, hits give low values 1.01 | locus YDR162C, strain NBP2, hits give low values 1 | locus YDR195W, strain ref2 0.992 | locus YDR297W, strain sur2, hits give low values 0.99 | locus YDR318W, strain mcm21, hits give low values 0.996 | locus YDR334W, strain swr1, hits give low values 0.982 | locus YDR335W, strain msn5, hits give low values 0.992 | locus YDR363W, strain ESC2, hits give low values 1.02 and 0.978 | locus YDR388W, hits give low values 0.994 | locus YDR392W, strain spt3, hits give low values 0.912 | locus YDR502C, strain sam2, hits give low values 0.999 | locus YEL003W, strain gim4, hits give low values 1.01 | locus YEL037C, strain rad23, hits give low values 0.993 | locus YEL061C, strain CIN8 (second series), hits give low values 0.994 | locus YEL061C, strain CIN8, hits give low values 1.01 | locus YER002W, strain NOP16, hits give low values 0.997 and 0.956 | locus YER015W, strain faa2, hits give low values 0.995 | locus YER016W, strain bim1, hits give low values 1.01 | locus YER110C, hits give low values 0.997 | locus YER111C, strain swi4, hits give low values 0.985 | locus YER155C, strain BEM2 (second series), hits give low values 0.989 | locus YER155C, strain BEM2, hits give low values 1.01 | locus YER167W, strain BCK2, hits give low values 0.992 | locus YFR010W, strain ubp6, hits give low values 0.992 | locus YGL078C, strain dbp3, hits give low values 0.995 | locus YGL086W, strain mad1, hits give low values 0.994 | locus YGL167C, strain pmr1, hits give low values 0.989 | locus YGL173C, strain kem1, hits give low values 0.999 | locus YGL227W, strain vid30, hits give low values 0.99 | locus YGL240W, strain doc1, hits give low values 0.982 | locus YGL248W, strain PDE1, hits give low values 1.01 | locus YGL253W, strain hxk2, hits give low values 0.999 | locus YGR078C, strain PAC10, hits give low values 1.02 and 0.98 | locus YGR135W, strain pre9, hits give low values 0.993 | locus YGR229C, strain SMI1, hits give low values 1.01 | locus YGR252W, strain gcn5, hits give low values 0.936 | locus YHR013C, strain ard1, hits give low values 0.976 | locus YHR027C, strain rpn1, hits give low values 0.997 | locus YHR030C, strain SLT2, hits give low values 1.01 and 0.977 | locus YHR079C, strain IRE1 (second series), hits give low values 1 | locus YHR079C, strain IRE1, hits give low values 0.993 | locus YHR094C, strain hxt1, hits give low values 0.987 | locus YHR129C, strain ARP1, hits give low values 1.01 | locus YHR142W, strain chs7, hits give low values 0.965 | locus YHR200W, strain rpn10, hits give low values 1 | locus YIL066C, strain RNR3, hits give low values 1.01 | locus YIL073C, strain SPO22, hits give low values 1.05 | locus YIL125W, strain kgd1, hits give low values 0.99 | locus YIR030C, strain dcg1, hits give low values 1.01 | locus YJL092W, strain hpr5, hits give low values 0.985 | locus YJL095W, strain BCK1 (second series), hits give low values 0.995 | locus YJL095W, strain BCK1, hits give low values 1.03 and 0.991 | locus YJL115W, strain asf1, hits give low values 0.995 | locus YJL129C, strain trk1, hits give low values 0.979 | locus YJL134W, strain LCB3, hits give low values 1.02 | locus YJL154C, strain vps35, hits give low values 0.995 | locus YJL164C, strain tpk1, hits give low values 0.998 | locus YJL166W, strain qcr8, hits give low values 0.972 | locus YJL168C, strain set2, hits give low values 0.984 | locus YJL187C, strain SWE1 (second series), hits give low values 1.01 | locus YJL187C, strain SWE1, hits give low values 1 | locus YJR043C, strain POL32, hits give low values 1.01 | locus YJR066W, strain TOR1, hits give low values 0.944
